# This is a sample that favours compounds with a hit; in the whole collection about 1.5% have one here.
# Her2 expr inh = lowers expression of human Her2 kinase; 0.69% of 65,000 active; SKBR-3 HER2 protein level, AlphaScreen, 18-24 h; hits give low values; HER2 level % of control, % at 10 µM;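 active means HER2 level under 5% of the carrier-only control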;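 further: 100% = DMSO carrier and 0% = 500 nM PU-H71 HSP90 inhibitor; lower value means stronger loss of Her2 protein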
# PKA kinase inh = blocks human protein kinase A activity | P17612 | PKA Kemptide phosphorylation, Kinase-Glo ATP luminescence | inhibition, % at 6 µM | 0.1% of 65,000 active | AID 524;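 active means inhibition above the screen-wide mean inhibition plus 3 SD, cut at about 21% in these data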
# ROCK2 blocker = inhibitors of human Rho kinase 2. O75116. purified ROCK2, Kinase-Glo ATP depletion luminescence. inhibition, % at 6 µM. 0.35% of 60,000 active. AID 604;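 active means inhibition above the screen-wide mean inhibition plus 3 SD, cut at about 18% in these data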;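 further: plate controls were DMSO wells for no effect and Y-27632 control wells after no-enzyme background subtraction for full effect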
# Target sequence (O75116 whole entry, looked up): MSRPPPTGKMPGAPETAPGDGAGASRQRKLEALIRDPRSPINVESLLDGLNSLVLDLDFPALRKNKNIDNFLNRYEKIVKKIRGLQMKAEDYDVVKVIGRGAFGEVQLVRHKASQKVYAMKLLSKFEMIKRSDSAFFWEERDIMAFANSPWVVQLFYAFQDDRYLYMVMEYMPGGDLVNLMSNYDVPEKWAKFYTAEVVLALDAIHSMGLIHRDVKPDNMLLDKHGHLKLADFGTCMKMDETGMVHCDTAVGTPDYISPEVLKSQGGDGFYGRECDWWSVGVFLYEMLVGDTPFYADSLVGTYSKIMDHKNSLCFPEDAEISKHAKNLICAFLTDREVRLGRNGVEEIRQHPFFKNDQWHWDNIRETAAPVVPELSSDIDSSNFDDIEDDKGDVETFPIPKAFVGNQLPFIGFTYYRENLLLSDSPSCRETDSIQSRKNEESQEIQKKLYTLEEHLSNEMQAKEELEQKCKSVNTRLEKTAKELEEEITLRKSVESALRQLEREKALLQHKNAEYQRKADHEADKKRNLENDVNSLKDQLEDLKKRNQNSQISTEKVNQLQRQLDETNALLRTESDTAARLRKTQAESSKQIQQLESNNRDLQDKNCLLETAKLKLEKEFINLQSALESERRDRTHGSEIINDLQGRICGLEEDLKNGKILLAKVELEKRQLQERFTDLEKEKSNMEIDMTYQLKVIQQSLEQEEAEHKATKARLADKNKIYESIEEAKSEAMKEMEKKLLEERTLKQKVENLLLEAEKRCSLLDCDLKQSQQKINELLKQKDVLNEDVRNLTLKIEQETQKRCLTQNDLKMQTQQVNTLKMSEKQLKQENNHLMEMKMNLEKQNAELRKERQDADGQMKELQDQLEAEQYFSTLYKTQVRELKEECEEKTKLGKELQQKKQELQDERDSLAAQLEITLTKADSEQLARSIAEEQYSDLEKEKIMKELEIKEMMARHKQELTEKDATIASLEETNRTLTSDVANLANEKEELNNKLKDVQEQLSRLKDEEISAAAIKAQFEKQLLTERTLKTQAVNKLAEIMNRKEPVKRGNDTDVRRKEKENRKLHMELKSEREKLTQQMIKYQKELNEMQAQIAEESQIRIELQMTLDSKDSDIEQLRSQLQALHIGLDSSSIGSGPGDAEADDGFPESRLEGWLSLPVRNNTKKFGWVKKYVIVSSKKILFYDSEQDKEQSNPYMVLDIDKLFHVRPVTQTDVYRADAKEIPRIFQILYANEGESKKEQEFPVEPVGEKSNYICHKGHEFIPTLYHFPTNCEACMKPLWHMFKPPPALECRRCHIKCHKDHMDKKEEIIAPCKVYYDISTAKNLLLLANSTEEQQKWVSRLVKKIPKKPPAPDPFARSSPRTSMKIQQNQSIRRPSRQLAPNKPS
# JNK3 inh = blocks human JNK3 kinase activity; P53779; purified JNK3 kinase activity, HTS; inhibition, % at 8 µM; 0.61% of 60,000 active; in the data active means inhibition above about 17%;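 further: 0% = DMSO and 100% = reference inhibitor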
# SK-BR-3 tox 24h = SK-BR-3 proliferation inhibitors; SK-BR-3 viability, CellTiter-Glo ATP luminescence, 24 h; hits give low values; viability, % at 10 µM; 0.47% of 41,000 active; AID 847;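 active means viability at or below the median of all test compounds minus 3 SD, in both replicates if run twice, cut at about 45% in these data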;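 further: 100% = median untreated cell wells and 0% = median positive control drug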
# An asterisk follows results filed as active; ? = inconclusive; . = no result given.
SMILES,Her2 expr inh,PKA kinase inh,ROCK2 blocker,JNK3 inh,SK-BR-3 tox 24h
CCOC(=O)c1ccc(N=c2sc(C(=O)OC)cc(=O)n2CCCN2CCOCC2)cc1,56.7,2.6,-7.9,4.0,.
CCOC1(OCC)N=C(N)C2(C#N)C(c3ccc(NC(C)=O)cc3)C12C#N (stereo unspecified),78.8,3.8,26.5*,-6.1,89.8
COC(=O)CS(=O)(=O)c1nnc([C@H](Cc2ccccc2)NC(=O)OC(C)(C)C)o1,-17.1*,0.7,-2.5,-2.2,131.4
COc1cc(-c2nc(-c3ccc(NC(=O)c4ccc5c(c4)OCO5)cc3)no2)cc(OC)c1OC,-3.3*,-2.1,1.2,2.3,?
O=C(NCc1nc2ccccc2[nH]1)c1cccs1,80.2,6.6,2.4,28.5*,.
COC(=O)c1[nH]c2ccc(C)cc2c1NC(=O)CN1CCCc2ccccc21,-22.1*,4.1,0.0,-6.2,101.9
O=C(NC1CCCCC1)Nn1c(-c2ccccc2)nc2ccccc2c1=O,188.5,3.7,4.9,-6.3,108.4
O=C(Oc1ccc2ccccc2c1)c1ccco1,97.8,5.4,8.5,2.1,.
Oc1[nH]c2ccccc2c1C=Nc1ccc2c(c1)OCCO2,97.2,-2.7,8.7,34.5*,88.6
Cc1sc2nc(CN(Cc3cccs3)C(=O)C3CC3)[nH]c(=O)c2c1C,90.8,11.7,2.8,-4.2,98.1
N#CC(C#N)=c1ccc2c(c1)NC1(CCCCC1)N=2,-26.1*,5.7,4.3,-17.3,51.8
CCn1nnc(-c2ccccc2NC(=O)c2cccc(-n3cnnn3)c2)n1,89.1,16.1,3.9,-2.7,41.8*
CCOC(=O)c1c(C)oc2c1c(C(c1cccnc1)N1CCN(C)CC1)c(O)c1ccccc12 (stereo unspecified),-16.2*,-0.9,-3.1,0.5,.
O=C(Nc1ccc(Cl)cc1)Nc1ccc2c(c1)N1CCN=C1S2,-8.2*,7.6,13.2,1.4,88.6
CCOC(=O)CSc1nnc(CNC(=O)c2ccc(OC)cc2)n1C1CCCCC1,98.4,3.9,4.3,-0.7,.
COc1ccc(C)cc1S(=O)(=O)N(CC(N)=O)Cc1ccccc1,95.5,10.3,6.0,1.0,83.3
O=C(Cc1ccc(Cl)cc1)Nc1ccc2oc(-c3ccncc3)nc2c1,21.4,15.1,14.6,-1.2,33.6*
CC(C)c1cc(NC(=O)CSc2nnc(-c3ccccc3F)n2C)on1,.,-4.2,.,.,111.9
Cc1cccc(/N=C/c2c(O)[nH]c3ccccc23)n1,80.7,5.6,5.4,29.9*,.
CC(=O)c1cccc(S(=O)(=O)N(CCCO)Cc2cc3ccc(C)cc3[nH]c2=O)c1,103.9,-2.9,-1.7,-0.6,99.4
CC(=O)C1=C(C)Nc2ncnn2C1c1ccccc1OCc1ccccc1 (stereo unspecified),99.2,9.4,10.1,2.8,92.8
O=C(Cc1ccc(F)cc1)Nc1c2c(nn1-c1cccc(Cl)c1)CS(=O)C2 (stereo unspecified),115.5,10.5,3.9,-1.6,36.3*
CC1CC(C)(C)Nc2ccc(OC(=O)c3ccco3)cc21 (stereo unspecified),-31.2*,6.7,1.1,9.2,19.8*
Cc1ccc2c(c1)nnn2C1CCN(C(=O)C2CCCCC2)CC1,69.6,12.6,3.7,0.0,73.8
O=C(NCC1CCCO1)c1ccc(C(=O)NCC2CCCO2)cc1 (stereo unspecified),109.3,6.8,8.4,-0.8,103.4
SMILES,Her2 expr inh,PKA kinase inh,ROCK2 blocker,JNK3 inh,SK-BR-3 tox 24h
Cc1ccc2c(c1)CCCN2C(=O)c1ccoc1C,-29.3*,12.8,3.2,3.8,87.0
CCCCCCS(=O)Cc1ccccc1 (stereo unspecified),84.5,7.5,2.5,2.1,.
O=C(NCc1nc2ccccc2[nH]1)c1ccco1,88.3,-8.5,-3.6,5.8,88.6
Cc1ccc2oc3c(c(=O)c2c1)C(c1cccc(Br)c1)N(Cc1ccco1)C3=O (stereo unspecified),64.4,10.2,5.4,-1.7,91.3
CC(C)C(=O)Nc1cccc(NC(=O)CCN2C(=O)c3ccccc3S2(=O)=O)c1,111.3,-6.7,-0.3,4.0,102.9
CS(=O)(=O)c1nc(-c2ccco2)cc(C(F)(F)F)n1,-22.4*,8.5,.,.,30.8*
CCC(Sc1nc2cc3c(cc2c(=O)n1Cc1ccco1)OCO3)C(=O)Nc1cccc(OC)c1 (stereo unspecified),-16.9*,5.8,.,.,.
c1ccc2nc3c(nc2c1)c1ccccc1n3CCN1CCOCC1,127.1,7.0,0.8,18.0*,81.4
O=C1c2ccccc2-c2onc3ccc(NCCCn4ccnc4)c1c23,87.2,9.6,3.6,37.6*,82.3
O=C(COc1ccc(-n2cnnn2)cc1)NC(=O)NCc1ccccc1,115.4,12.3,3.7,-5.0,.
Cc1c(CCC#N)c(N2CCN(C3CCCCC3)CC2)n2c(nc3ccccc32)c1C#N,-15.9*,2.8,3.6,3.6,6.0*
CCCn1c(SCc2cc(=O)oc3ccc4ccccc4c23)n[nH]c1=O,95.2,5.4,6.4,-2.9,.
COc1ccc2sc(NC(=O)CC(C)C)nc2c1,-19.0*,-1.2,1.6,8.6,99.2
CS(=O)(=O)c1ncc(Cl)c(C(=O)Nc2ccc(N3CCOCC3)cc2)n1,-1.6*,11.0,6.8,3.0,69.8
CCOc1ccc(CCNC(=O)C2CCCN(C(=O)N(C)C)C2)cc1OCC (stereo unspecified),120.7,6.2,0.4,-0.9,.
CCN1C(=O)N(CC)C(O)(c2ccccc2)C1(O)c1ccccc1 (stereo unspecified),61.7,-6.7,34.0*,-2.9,92.7
O=C(c1oc2ccccc2c1CSCc1ccccc1)N1CCN(c2ncccn2)CC1,58.1,9.2,5.2,-1.4,.
CCOC(=O)c1c(C)oc2c1c1c(c3ccccc32)OCN(Cc2cccnc2)C1,55.1,6.7,4.5,-2.9,56.1
COc1ccc(C2CC(=O)C(C=NCCO)=C(O)C2)cc1OC (stereo unspecified),-27.9*,9.4,.,.,85.2
CCOC(=O)c1c(C)nn(Cc2cccc(Cl)c2)c1N,80.5,7.0,3.3,-1.8,82.8
COC(=O)c1ccccc1NC(=O)C1CC(=O)N(C2CCCCC2)C1 (stereo unspecified),109.8,6.5,3.6,4.3,84.8
O=c1cccc(-c2ccccc2)[nH]1,-26.1*,-2.6,0.6,-3.4,100.2
O=C(Nc1cccc(C(=O)N2CCOCC2)c1)NC1CCCCC1,-21.8*,-1.4,3.4,-3.4,92.5
COc1cccc(-n2c(SCC(N)=O)nnc2-c2ccncc2)c1,88.3,6.9,1.6,-2.5,89.2
COc1ccc(CC(=O)Nc2nc3ccccc3s2)cc1S(=O)(=O)N1CCOCC1,77.5,10.9,6.1,36.8*,.
COC(=O)c1[nH]c2ccc(C)cc2c1NS(=O)(=O)c1ccc(F)cc1,103.1,-5.4,-3.5,-6.3,37.9*
CCOCCCNC(=O)C(NC(=O)c1ccc2c(c1)OCO2)c1ccc(OC)cc1 (stereo unspecified),185.5,1.0,.,.,93.9
CC(=O)OC(/C(O)=C(\C#N)c1nc2ccccc2[nH]1)c1ccccc1 (stereo unspecified),98.1,4.8,1.7,-0.6,89.4
N#Cc1c(-c2ccco2)cc(-c2ccccn2)nc1N,-1.2*,8.1,0.2,-2.4,119.4
